A selection: hits, their analogues and other compounds. The true share with any hit is near 3.1%.
PI4K2A inh = blocks human PI4K2A kinase activity; purified PI4K2A, ADP-Glo luminescence, 1 h; hits give low values; activity change, negative = inhibition, % at 76.9 µM; Q9BTU6; 420,000 tested, 0.13% active; in the data active = activity change below about -50%; inconclusive = mostly about -30% to -49%;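 note: -100% = wells without enzyme as full effect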
Target sequence (Q9BTU6 whole entry, looked up): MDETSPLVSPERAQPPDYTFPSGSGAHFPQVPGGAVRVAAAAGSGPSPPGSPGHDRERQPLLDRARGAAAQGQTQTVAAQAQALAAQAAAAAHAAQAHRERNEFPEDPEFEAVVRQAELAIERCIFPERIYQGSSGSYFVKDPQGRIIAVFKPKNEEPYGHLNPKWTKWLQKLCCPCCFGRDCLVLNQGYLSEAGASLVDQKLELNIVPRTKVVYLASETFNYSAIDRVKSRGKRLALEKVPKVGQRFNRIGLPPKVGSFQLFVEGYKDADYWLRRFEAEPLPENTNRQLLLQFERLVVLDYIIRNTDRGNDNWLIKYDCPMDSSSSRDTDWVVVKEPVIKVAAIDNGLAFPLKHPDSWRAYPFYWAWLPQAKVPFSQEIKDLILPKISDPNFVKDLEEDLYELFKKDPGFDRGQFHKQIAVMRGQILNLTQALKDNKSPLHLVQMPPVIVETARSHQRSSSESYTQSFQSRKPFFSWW
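Compounds are screened against recombinant PI4K2A using PI as substrate and ATP, the latter dispensed at 300 microM. Reactions run one hour at ambient temperature before ADP-Glo detection; full inhibition defined by wells lacking enzyme.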
KAT2A inh = inhibitors of human GCN5L2 histone acetyltransferase; GCN5L2 HAT assay, ThioGlo1 CoA-SH fluorescence; Q92830; Potency, µM (highest dose often 58.9 µM), without a hit: at the highest dose activity change, negative = inhibition, hits mostly inhibitors; 390,000 tested, 0.21% active; AID 504327; note: potency is the fitted concentration of half-maximal effect
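GCN5L2 (20 nM) in 50mM HEPES pH 7.5, 0.1mM EDTA, 0.01% Tween-20 preincubated 15 min with compounds at room temperature. Reaction started with H3(1-25) 75uM, acetyl-CoA 70uM, ThioGlo1 50uM; CoA-thiol fluorescence (Ex340/Em540) read at 0 and 20 min.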
PLK1 PBD inh = inhibitors of human PLK1 polo-box domain binding; Plk1 PBD binding of FITC phosphopeptide, fluorescence polarization; Potency, µM, inactives show max response, negative = inhibition, usual class: inhibitors; 360,000 tested, 2.8% active; AID 720504; note: potency is the fitted concentration of half-maximal effect; series mostly up to about 57 µM; nearly all actives have a fitted effect of over 65% in size
VDR inhibitor = blocks the human vitamin D receptor | P11473 | VDR-SRC2-3 peptide fluorescence polarization, 2 h | Potency, µM, for the others: max response, negative = inhibition, usual class: inhibitors | 400,000 tested, 0.93% active | AID 504847; note: potency is the fitted concentration of half-maximal effect
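Inhibition of the VDR/SRC2-3 peptide interaction is quantified by fluorescence polarization. Compounds (23 nl, pintool) incubate with the reagents for 2 hours at ambient room temperature.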
GLS inhibitor = blocks human kidney-isoform glutaminase activity | O94925 | GLS enzymatic activity, qHTS titration | Potency, µM (doses to about 45.5 µM), for the others: at the highest dose activity change, negative = inhibition, hits mostly inhibitors | 410,000 tested, 0.21% active; note: potency is the fitted concentration of half-maximal effect
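Assay buffer: 45 mM KH2PO4 pH 8.2, 0.02% Tween-20. hKGA acts on L-glutamine (1 mM solution added); product glutamate is reported by an oxidase/peroxidase Amplex Red coupling, with fluorescence taken at baseline and 30 min.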
* marks the source's active call; other numbers are inactive results; i = inactive; ? = inconclusive; / = not tested or not shown; + = active, no number; ! = not confirmed by another sample; [ ] = remark or other dose. Unless noted, calls come from the whole dose curve; as a rule, active = well fitted curve in the direction sought with a large enough effect; inconclusive = small, poorly fitted or top-dose-only effect, or another doubt; inactive = no such curve, though single readings can be large; an effect the other way counts as inactive or inconclusive. Unless noted, % is set by controls: 0 for no effect and ±100 for the full control effect.

SMILES	PI4K2A inh	KAT2A inh	PLK1 PBD inh	VDR inhibitor	GLS inhibitor
O=C(Nc1ccc(OC(=O)N2CCCC2)cc1)N1CCOCC1	4.3	1.1%	0.3%	-9.7%	-8.9%
CN1CC[C@]23c4c5ccc(O)c4OC2C(O)CCC3[C@H]1C5 (some centres undefined)	/	/	/	/	54.2%[99.4 µM]
COc1ccc(OC)c(N2C(=O)CC(=O)NC2=O)c1	-14.2	-4.6%	-22.1%	1.3%	2.1%
CN1CCN(c2ccc(/C=C3\C(=O)NC(=S)N(c4cccc(Br)c4)C3=O)o2)CC1	-3.7	-1.4%	104.5%	?	11.2µM*
COc1cc(C[C@@H](C)N)c(OC)cc1Br	i	/	/	/	/
CN(C)CC(C(=O)Cc1ccccc1)c1ccccc1 (centres undefined)	19.5	/	-8.6%	35.5µM*	-14.3%
CCOC(=O)[C@]12Cc3cc(Cl)ccc3[C@H]1N(C1CCCCC1)C(=O)c1cc(OC)ccc12	17.4	/	2.12µM*	/	-28.1%
NC(=NCc1ccc(Cl)cc1)SCCCc1cnc[nH]1	/	-2.1%	/	?	/
COc1ccc(-c2oc3cc(OC)ccc3c(=O)c2O)cc1	/	?	/	-9.3%	/
Cc1cc(C)c(C(=O)CN2CCOCC2)c(C)c1	24.5	-4.6%	-12.1%	28.2µM*	-1.5%
COc1cc(N2CCOCC2)ccc1C=C1C(=O)NC(=O)NC1=O	-12.7	-11.8%	-9.1%	-13.3%	-13.7%
CC[C@@H](CO)NC(=O)[C@@H]1C=C2c3cccc4c3c(cn4C)C[C@H]2N(C)C1	-5.3	?	-12.2%	28.2µM*!	29.5%
CCCC1COC(Cn2cncn2)(c2ccc(Cl)cc2Cl)O1 (centres undefined)	-3.0	-5.7%	-12.9%	50.1µM*!	-0.5%
Cc1nc2ccc(Nc3nc4cc(S(=O)(=O)N5CCOCC5)ccc4o3)cc2s1	-19.7	-13.3%	4.74µM*	-12.6%	-17.3%
C=CCN1C(=O)NC(=O)/C(=C/c2ccc(OC)c(CSc3ccccn3)c2)C1=O	?	-13.6%	4.74µM*	70.8µM*	31.7%
ClC1=C(Cl)[C@]2(Cl)[C@@H]3[C@@H]4C[C@@H]([C@H]5O[C@@H]45)[C@@H]3[C@@]1(Cl)C2(Cl)Cl	i	/	/	/	5.6%[99.4 µM]
Nc1ncnc2c1ncn2[C@@H]1O[C@H](COP(=O)(O)CP(=O)(O)O)[C@@H](O)[C@H]1O	-54.2*	17.9%	-6.8%	1.9%	-7.2%
Clc1ccc(C(c2ccc(Cl)cc2)n2cc[n+](CC(OCc3ccc(Cl)cc3Cl)c3ccc(Cl)cc3Cl)c2)cc1 (centres undefined)	0.1	-17.0%	-21.4%	24.3%	14.1µM*
O=c1c2ccccc2nc(-c2ccccc2)n1-c1ccccc1	3.5	-2.1%	1.3%	-15.6%	2.1%
CCOC(=O)[C@]12Cc3cc(C)ccc3[C@H]1N(C1CCCCC1)C(=O)c1ccccc12	16.7	/	2.67µM*	/	61.3%
CCOC(=O)[C@]12Cc3ccc(C)cc3[C@H]1N(C1CCCCC1)C(=O)c1ccccc12	17.0	/	2.99µM*	/	65.8%
COC(=O)C(O)(c1ccc(N(C)C(=O)c2cccs2)cc1)C(F)(F)F (centres undefined)	0.8	-2.5%	23.8µM*	50.1µM*	?
Cc1ccc(/C=C2\C(=O)NC(=O)N(CCc3ccc(F)cc3)C2=O)o1	?	-24.0%	0.947µM*	-25.4%	2.4%
O=C(CCCCl)c1ccc(F)cc1	-6.1	/	/	/	/
C=CCN1C(=O)NC(=O)/C(=C/C=C/c2ccccc2)C1=O	-7.8	-25.5%	?	?	-13.1%
SMILES	PI4K2A inh	KAT2A inh	PLK1 PBD inh	VDR inhibitor	GLS inhibitor
Cc1ccc(/C=C2/C(=O)NC(=O)N(CC3CCCO3)C2=O)s1 (centres undefined)	-5.6	-8.6%	5.97µM*	?	17.7%
[Cl][In]([Cl])[Cl]	+	-15.9%	/	19.8%	-93.4%
CCOC(OCC)P(=O)(O)CCCN	/	-0.1%	/	-4.9%	/
O=C(O)CNC(=O)[C@@H](CS)Cc1ccccc1	/	12.6µM*	/	-0.3%	/
CCCCCCCCn1sccc1=O	1.3	?	4.74µM*	3.55µM*	?
CN1C(=O)N(C)C(=O)C2(Cc3c(ccc4ccccc34)N(C)C2)C1=O	-2.8	-6.1%	8.44µM*	0.1%	6.0%
O=C1CC=C2C3CC4N(CCC45c4ccccc4N1C25)CC3=CCO (centres undefined)	-2.9	/	2.1%	2.9%	3.3%
Cc1ccc(/C=C2\C(=O)NC(=O)N(CCc3ccc(F)cc3)C2=O)s1	-14.7	-2.7%	0.267µM*	?	-5.8%
CC(O)CN1CCN(CC(=O)[O-])CCN(CC(=O)[O-])CCN(CC(=O)[O-])CC1.[Gd+3] (centres undefined)	3.3	/	/	/	-0.1%
CN1C(=O)/C(=C\c2ccc(N3CCCCCC3)cc2)C(=O)NC1=S	-2.9	-3.6%	2.12µM*	?	-0.3%
CCCN1CCC[C@@H]2Cc3cn[nH]c3C[C@H]21	/	13.9%	/	0.2%	/
CCOC(=O)[C@]12Cc3cc(Cl)ccc3[C@H]1N(Cc1ccccc1)C(=O)c1ccccc12	-3.9	/	-4.9%	-4.2%	1.5%
CCOP(=S)(OCC)Oc1cc(C)nc(N(CC)CC)n1	/	-15.5%	/	?	/
CCN(c1ccc(C)cc1C)S(=O)(=O)c1nnc(NC(=O)c2ccco2)s1	-5.0	-2.7%	26.7µM*	12.2%	0.8%
CNc1cc(Cl)c2nonc2c1[N+](=O)[O-]	-22.6	?	8.44µM*	35.5µM*	0.1%
O=c1c2ccccc2sn1-c1ccc(Cl)cc1	-9.3	/	2.99µM*	/	?
CCOC(=O)N1CCN(/[N+]([O-])=N/Oc2ccc([N+](=O)[O-])cc2[N+](=O)[O-])CC1C (centres undefined)	/	/	/	56.2µM*	/
Cc1cc(N2CCOCC2)ccc1/C=C1\C(=O)NC(=O)N(c2ccccc2)C1=O	-4.2	-7.5%	11.9µM*	?	-6.4%
C=CC[N+]1(C)CCC23c4c5ccc(O)c4O[C@H]2C(=O)CC[C@@]3(O)C1C5 (some centres undefined)	/	1.8%	/	3.9%	70.9%
Cc1ccccc1-n1c(O)c(/C=N/NC(=O)c2ccccc2O)c(=O)[nH]c1=S	2.0	-1.1%	4.23µM*	?	?
CCN(CC)C(=O)N[C@@H]1C=C2c3cccc4[nH]cc(c34)C[C@@H]2N(C)C1	-4.1	/	/	/	/
CN1C(=O)C(=Cc2sc(=O)n(-c3ccccc3)c2N(C)C)C(=O)N(C)C1=O	1.3	1.2%	23.4%	-25.2%	-11.8%
NC(=O)C(c1ccccc1)(c1ccccc1)[C@@H]1CCN(CCc2ccc3c(c2)CCO3)C1	3.1	-4.6%	/	1.9%	26.9%
Cc1ccc([N+](=O)[O-])[c]2c1[O][Hg]2	-24.5	/	/	/	/
O=C(O)CC1OCC=C2CN3CCC45c6ccccc6NC4C1C2CC35 (centres undefined)	-2.2	2.3%	-4.8%	0.4%	10.4%
COc1ccc(-c2nc3ccccc3c(=O)n2-c2ccc(OC)cc2)cc1	-3.9	-4.0%	-7.3%	-8.6%	0.3%
